Compound activity: PubChem BioAssay, The Scripps Research Institute Molecular Screening Center
TEAD-YAP inh = TEAD-YAP interaction inhibition; 640,000 compounds, 1.4% hits; inhibition, % at 9.12 µM; HEK-TIYL cells, TEAD-Gal4/YAP UAS-luciferase luminescence; AID 1259422; in the data active = inhibition above about 32%;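 also: 0% = median of test compound wells and 100% = reference inhibitor wells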
FBW7 activator = activators of human E3 ligase FBW7 | Q969H0 | AlphaScreen FBW7–phospho-cyclin E peptide binding, activator screen | normalized activity (activation), % at 26.1 µM | 650,000 compounds, 0.13% hits | AID 1259310; in the data active = normalized activity above about 1.9%;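 also: purified mutant Fbw7 with reduced substrate affinity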
MITF primary = human MITF inhibition, primary screen | O75030 | AlphaScreen MITF homodimerization, bead proximity signal | inhibition, % at 2.6 µM | 650,000 compounds, 0.91% hits; in the data active = inhibition above about 50%;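 also: 0% = vehicle wells with protein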
GPR151 activ = human GPR151 activation. Q8TDV0. PathHunter beta-arrestin GPR151 cells, luminescence. activation, % at 11.2 µM. 650,000 compounds, 1% hits. AID 1508602; in the data active = activation above about 4.9%;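 also: 0% = median of compound wells and 100% = cells with positive control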
Target sequence (Q8TDV0 whole entry, looked up): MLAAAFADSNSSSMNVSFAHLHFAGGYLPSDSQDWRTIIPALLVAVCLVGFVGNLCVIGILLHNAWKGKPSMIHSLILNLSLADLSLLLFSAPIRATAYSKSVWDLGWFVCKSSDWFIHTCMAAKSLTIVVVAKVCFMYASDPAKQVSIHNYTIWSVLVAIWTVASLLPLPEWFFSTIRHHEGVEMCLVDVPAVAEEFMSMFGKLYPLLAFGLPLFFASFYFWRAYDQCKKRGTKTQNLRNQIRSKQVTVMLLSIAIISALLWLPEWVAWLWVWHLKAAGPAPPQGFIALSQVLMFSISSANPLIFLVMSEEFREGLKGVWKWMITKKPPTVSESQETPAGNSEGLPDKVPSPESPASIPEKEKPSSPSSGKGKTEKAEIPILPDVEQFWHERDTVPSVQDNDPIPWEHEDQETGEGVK
* hit, by the source's call. In the library only some 3.5% were active in any assay of this set; here they are far more common.

Screening Oc1ccccc1C(Nc1nccs1)c1ccc2cccnc2c1O (stereo not drawn) returned TEAD-YAP inh 23.9, FBW7 activator -1.9, MITF primary 41.3 and GPR151 activ 2.1.
For COc1cccc2oc(-c3ccccc3)cc(=O)c12 the results were TEAD-YAP inh 60.1*, FBW7 activator 0.1, MITF primary 11.6 and GPR151 activ -10.9.
`COc1ccc(Cl)cc1N1C(=O)C2CCCN2C1c1ccccc1` (stereo not drawn) gave TEAD-YAP inh 2.5, FBW7 activator 0.8, MITF primary 5.7 and GPR151 activ 0.6.
O=C(CSc1nc2ccsc2c(=O)n1-c1ccc(F)cc1)Nc1ccccc1Cl was read as TEAD-YAP inh 33.3*, FBW7 activator 0.6, MITF primary 8.9 and GPR151 activ -0.4.
Screening COc1cccc(C=O)c1OC(=O)c1ccc2ccccc2c1 returned TEAD-YAP inh -16.8, FBW7 activator 1.2, MITF primary 19.4 and GPR151 activ 0.7.
CCOC(=O)c1nc(Nc2ccc(OCC)cc2)c2ccccc2n1 was read as TEAD-YAP inh 2.4, FBW7 activator -0.1, MITF primary 16.8 and GPR151 activ 0.8.
For C(=N\n1cnnc1)/c1ccc(OCc2cccc3ccccc23)cc1 the results were TEAD-YAP inh -53.3, FBW7 activator 0.1, MITF primary -8.0 and GPR151 activ -1.1.
For O=C(COc1ccc(/C=C2/NC(=O)N(c3ccccc3)C2=O)cc1)Nc1ccc(F)cc1 the results were TEAD-YAP inh 2.6, FBW7 activator 0.5, MITF primary 14.9 and GPR151 activ -0.8.
`N#CCCN(C(=O)CCl)c1ccccc1` gave TEAD-YAP inh 65.4*, FBW7 activator -0.2, MITF primary -3.8 and GPR151 activ 1.9.
CCCOc1ccc(/C(O)=C2\C(=O)C(=O)N(CCN(C)C)C2c2ccc(OC)c(OC)c2)c(C)c1 (stereo not drawn) was read as TEAD-YAP inh -6.8, FBW7 activator -0.4, MITF primary -5.7 and GPR151 activ 0.6.
For Cc1ccc(C(=O)/C(=C\c2cccs2)c2nc3ccccc3o2)cc1 the results were TEAD-YAP inh 72.7*, FBW7 activator -0.5, MITF primary -4.1 and GPR151 activ 0.8.
`O=c1c(-c2ccc(O)cc2)coc2cc(OC3OC(CO)C(O)C(O)C3O)ccc12` (stereo not drawn) gave TEAD-YAP inh 53.9*, FBW7 activator 0.1, MITF primary -1.6 and GPR151 activ -2.9.
Screening O=C(O)c1c(-c2ccccc2)oc2ccc(O)cc12 returned TEAD-YAP inh -3.1, FBW7 activator -0.5, MITF primary -2.3 and GPR151 activ 0.3.
Oc1ccc(N=Nc2ncn[nH]2)c(O)c1 was read as TEAD-YAP inh 10.8, FBW7 activator -0.4, MITF primary 91.6* and GPR151 activ -0.3.
`Fc1ccc(-c2nc(-c3ccccc3)no2)cc1` gave TEAD-YAP inh -34.2, FBW7 activator 0.8, MITF primary 17.2 and GPR151 activ -0.4.
`Cc1ccc(-n2nc3c(c2NC(=O)C2CCCC2)CSC3)c(C)c1` gave TEAD-YAP inh 4.1, FBW7 activator 1.9*, MITF primary 16.5 and GPR151 activ 0.5.
For COc1ccc(-c2cc(C(=O)NN)[nH]n2)cc1 the results were TEAD-YAP inh 61.6*, FBW7 activator 0.4, MITF primary 0.1 and GPR151 activ -0.8.
N=C1c2ccccc2CN1CC(=O)c1ccc(-c2ccccc2)cc1 was read as TEAD-YAP inh 79.6*, FBW7 activator -0.2, MITF primary -6.1 and GPR151 activ -2.9.
CC(=O)Oc1ccc(-c2csc(Nc3cccc(O)c3)n2)cc1 was read as TEAD-YAP inh -29.4, FBW7 activator -0.2, MITF primary 1.4 and GPR151 activ -1.0.
C=CCNC(=O)C(=O)Nc1ccc(C)cc1C was read as TEAD-YAP inh -40.5, FBW7 activator -0.1, MITF primary -4.0 and GPR151 activ 0.4.
For O=C(Cc1ccc(F)cc1)N/N=C/c1c(O)n(-c2ccccc2Cl)c(=O)c2ccccc12 the results were TEAD-YAP inh 59.7*, FBW7 activator -0.6, MITF primary 19.1 and GPR151 activ -1.9.
For COc1ccc2oc(=O)cc(CN3CCCCC3)c2c1 the results were TEAD-YAP inh 4.5, FBW7 activator 0.0, MITF primary 9.9 and GPR151 activ -0.3.
For Cc1cc(C(=O)CCl)c(C)n1-c1ccc2c(c1)OCO2 the results were TEAD-YAP inh 2.4, FBW7 activator -0.1, MITF primary 0.1 and GPR151 activ 1.5.
COc1ccc(/C=C2\C=C(c3ccccc3)N(c3ccc(C)cc3Br)C2=O)cc1 was read as TEAD-YAP inh 46.5*, FBW7 activator 0.2, MITF primary 0.9 and GPR151 activ -1.4.
`CC[n+]1ccc(/C=C2\C=CC=CN2C)cc1` gave TEAD-YAP inh 3.0, FBW7 activator 0.3, MITF primary -6.8 and GPR151 activ 0.2.
Screening COc1ccc(COC(=O)C2=C(C)NC3=C(C(=O)CCC3)C2c2cc(Br)ccc2OC)cc1 (stereo not drawn) returned TEAD-YAP inh 6.6, FBW7 activator -0.2, MITF primary 1.0 and GPR151 activ -0.4.
`CCCN(CCC)CCCNC(=O)CCCn1c2ccccc2c2cn[nH]c(=O)c21` gave TEAD-YAP inh -1.8, FBW7 activator 0.0, MITF primary -42.8 and GPR151 activ 2.0.
For COc1ccc(C2C(C#N)=C(N)Oc3c2sc2ccccc32)cc1OC (stereo not drawn) the results were TEAD-YAP inh 56.2*, FBW7 activator 0.1, MITF primary 7.9 and GPR151 activ 1.6.
CCCS(=O)(=O)c1ncc(Cl)c(C(=O)Nc2ccc(OC)cc2)n1 was read as TEAD-YAP inh 33.7*, FBW7 activator 1.0, MITF primary 16.0 and GPR151 activ -2.0.
For Cc1ccc(CNc2nc3ccccc3c3nc(-c4ccncc4)nn23)cc1 the results were TEAD-YAP inh -46.8, FBW7 activator -0.3, MITF primary -2.7 and GPR151 activ 1.1.
O=C(CSc1nnnn1-c1ccccc1)Nc1cccc(NC(=O)C23CC4CC(CC(C4)C2)C3)c1 was read as TEAD-YAP inh 71.6*, FBW7 activator -0.4, MITF primary 8.5 and GPR151 activ -0.5.
For CC(C)(C)C1CCc2c(sc3nc(Cc4ccccc4)[nH]c(=O)c23)C1 (stereo not drawn) the results were TEAD-YAP inh -0.8, FBW7 activator 0.1, MITF primary 4.4 and GPR151 activ -0.3.
For NC(=O)c1ccc(-c2nc(NCCO)c3ncn(-c4ccccc4)c3n2)cc1 the results were TEAD-YAP inh 64.2*, FBW7 activator 0.0, MITF primary -2.2 and GPR151 activ 0.1.
`CC(C)n1cnc2c(NCc3nc4ccccc4[nH]3)nc(-c3ccc(N4CCOCC4)nc3)nc21` gave TEAD-YAP inh 70.0*, FBW7 activator 0.3, MITF primary -0.9 and GPR151 activ -0.8.
Screening Cc1cc(/C=C2/NC(=O)N(c3cccc(Cl)c3)C2=O)c(C)n1C returned TEAD-YAP inh 55.4*, FBW7 activator -0.1, MITF primary 0.6 and GPR151 activ -1.4.
